Experiment [1] in a line: resazurin metabolic signal in HepG2 cells – cell-based, resazurin fluorescence, 24 h, PK04 Diversity Set, profiling panel (AID 1172). Note: test concentration not given here. The settings on record: HepG2 viability, higher = more signal.
Experiment [2] is described as follows: budding yeast growth changes without added modifier – OD600, strain BY4716, 24 h, basal condition, primary screen (AID 1173). As to conditions: S. cerevisiae BY4716 growth, OD600, 24 h; higher = more signal, called active from +8 up or from −8 down.
The nature of experiment [3]: viability profiling in MM1S myeloma cells – cell-based, resazurin fluorescence, basal, 24 h, PK04 Diversity Set, profiling panel (AID 1174).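 Note: MM1S multiple myeloma cell line; test concentration not given here.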 The settings on record: higher = more signal, called active from +8 up or from −8 down. (In general: Resazurin is reduced to fluorescent resorufin, in cell work by metabolically active cells.)
Experiment [4] concerns the target Dihydroorotate dehydrogenase (quinone), mitochondrial (Plasmodium falciparum (isolate 3D7)) (UniProt Q08210). The experiment is described as follows: inhibition of P. falciparum DHODH – biochemical, C-terminal His tag, absorbance 600 nm, primary screen (AID 1175).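 Note: recombinant parasite enzyme with a five histidine tag at its C terminus; test concentration not given here.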 As to conditions: PfDHODH enzyme, DCIP absorbance 600 nm; higher = more signal, called active from +8 up or from −8 down.

The nature of experiment [5]: inhibition of PAO1 biofilm formation – strain PAO1, LB-PBS medium, absorbance 600 nm, primary screen (AID 1176). Note: test concentration not given here. The settings on record: P. aeruginosa PAO1 growth/biofilm, A600, 12 h; higher = more signal.
Experiment [6] is described as follows: growth modulation of vineyard yeast isolate – strain RM11-1a, OD600, basal, 24 h, primary screen (AID 1177).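 Note: cultures grown under basal conditions with no added stressor; test concentration not given here.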 As to conditions: S. cerevisiae RM11-1a growth, OD600, 24 h; higher = more signal, called active from +8 up or from −8 down.
Experiment [7] is described as follows: growth of efflux-deficient E. coli DRC39 – strain DRC39, OD650, 24 h, E. coli filamentation inducers, primary screen (AID 1178).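 Note: growth measured as culture turbidity by optical density at 650 nm; test concentration not given here.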 As to conditions: E. coli DRC39 acrAB, higher = more signal, called active from +8 up or from −8 down.
Experiment [8] in a line: growth of efflux-deficient E. coli DRC39 – strain DRC39, OD650, 48 h, E. coli filamentation inducers, primary screen (AID 1179).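 Note: screen aims at cell division blockers that make cells filament.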 As to conditions: E. coli DRC39 delta-acrAB growth, higher = more signal, called active from +8 up or from −8 down.
The nature of experiment [9]: viability profiling in RPMI8226 myeloma cells – cell-based, resazurin fluorescence, basal, 24 h, PK04 Diversity Set, profiling panel (AID 1180).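 Note: RPMI8826 multiple myeloma cell line at 5000 cells per well; test concentration not given here.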 The settings on record: higher = more signal.
In experiment [10] the target is E3 ubiquitin-protein ligase XIAP (Homo sapiens) (UniProt P98170). The experiment is described as follows: small molecules binding XIAP protein – biophysical, small-molecule microarray, fluorescence 635 nm, primary screen (AID 1181).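 Note: score merges 667 nm emission and signal to noise over triplicate slides.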 As to conditions: higher = more signal.

Each structure is given as a SMILES string. Calls of active or inactive are those of the source. Unless noted, the rule behind the calls is not given here.

E3 ubiquitin-protein ligase XIAP (Homo sapiens), sequence (P98170 whole entry, looked up): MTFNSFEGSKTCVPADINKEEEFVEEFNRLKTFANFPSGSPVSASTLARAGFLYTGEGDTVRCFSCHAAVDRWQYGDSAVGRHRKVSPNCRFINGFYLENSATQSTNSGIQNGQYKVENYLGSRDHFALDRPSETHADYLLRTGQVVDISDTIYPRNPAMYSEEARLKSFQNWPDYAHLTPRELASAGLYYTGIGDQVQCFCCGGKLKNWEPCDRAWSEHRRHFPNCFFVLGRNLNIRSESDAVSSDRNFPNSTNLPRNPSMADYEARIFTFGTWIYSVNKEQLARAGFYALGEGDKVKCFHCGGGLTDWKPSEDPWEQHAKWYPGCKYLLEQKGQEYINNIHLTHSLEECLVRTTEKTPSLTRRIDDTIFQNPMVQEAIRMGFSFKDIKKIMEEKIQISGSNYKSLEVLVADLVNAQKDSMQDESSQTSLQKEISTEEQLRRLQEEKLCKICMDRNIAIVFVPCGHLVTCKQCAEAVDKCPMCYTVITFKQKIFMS
Dihydroorotate dehydrogenase (quinone), mitochondrial (Plasmodium falciparum (isolate 3D7)), sequence (Q08210 whole entry, looked up): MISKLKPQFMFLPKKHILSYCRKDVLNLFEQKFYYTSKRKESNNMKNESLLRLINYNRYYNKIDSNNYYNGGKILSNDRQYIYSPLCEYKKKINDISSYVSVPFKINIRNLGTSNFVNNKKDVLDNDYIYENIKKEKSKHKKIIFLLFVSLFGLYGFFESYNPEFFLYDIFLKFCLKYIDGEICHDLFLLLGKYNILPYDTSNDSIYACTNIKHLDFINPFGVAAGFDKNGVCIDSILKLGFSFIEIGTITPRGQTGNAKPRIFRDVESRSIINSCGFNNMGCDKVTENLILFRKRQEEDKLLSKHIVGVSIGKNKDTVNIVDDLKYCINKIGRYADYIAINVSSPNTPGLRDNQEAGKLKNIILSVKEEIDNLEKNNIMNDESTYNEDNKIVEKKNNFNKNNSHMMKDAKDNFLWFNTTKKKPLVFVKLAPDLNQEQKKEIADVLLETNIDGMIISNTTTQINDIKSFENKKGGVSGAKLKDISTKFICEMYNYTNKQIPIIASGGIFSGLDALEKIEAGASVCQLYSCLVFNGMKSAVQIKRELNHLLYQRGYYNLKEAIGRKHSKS

As to `C[C@@H]1CC[C@H]2C(=O)O[C@H](COc3ccc(C(C)(C)C)cc3)CN2[C@H]1c1ccc(Br)cc1`, the z-score was 0.182 in experiment [1]; 0.789 (inactive) in [2]; 0.837 (inactive) in experiment [3]; 0.18 (inactive) in experiment [5]; 1.71 (inactive) in [6]; -0.474 (inactive) in experiment [7]. Besides, the z-score in experiment [8] was -0.438 (inactive); in [9], 1.12. In addition, the composite z-score in experiment [4] was 0.702 (inactive); in experiment [10], -0.0118.

Take `NC(=O)NCC#Cc1ccc2c(c1)[C@]1(C(=O)N2)[C@H](c2ccc(O)cc2)N2[C@H](c3ccccc3)[C@H](c3ccccc3)OC(=O)[C@H]2[C@@H]1C(=O)N1CCCCCCC1`: the z-score was 0.855 in [1]; 1.16 (inactive) in experiment [2]; 0.949 (inactive) in experiment [3]; 1.1 (inactive) in experiment [5]; 1.96 (inactive) in experiment [6]; 1.04 (inactive) in experiment [7]. Besides, the values for the z-score in experiment [8] and in experiment [9] were -0.817 (inactive) and 1.36, respectively. The results for the composite z-score in experiment [4] and in experiment [10] were -0.127 (inactive) and -0.0925, respectively.

With `Cc1cc(C)c(-c2cc([C@H](C)ON=C3[C@H]4CCn5c(=O)n(-c6ccccc6)c(=O)n5[C@H]4[C@H](O)[C@@H]4O[C@H]34)on2)c(C)c1`, the z-score is -0.991 in experiment [1]; -0.752 (inactive) in [2]; -1.89 (inactive) in experiment [3]; -0.242 (inactive) in [5]; 0.615 (inactive) in [6]; 0.663 (inactive) in experiment [7]. Moreover, the z-score in experiment [8] is 0.421 (inactive); in experiment [9] it was -2.22. For the same compound, the composite z-score is -0.297 (inactive) in [4] and -0.196 in experiment [10].

In the case of `CO[C@@H]1COC(=O)[C@@H]2CCCN2C(=O)[C@@H](C)COC(=O)[C@H](COCc2ccccc2)NC(=O)CC=C[C@H]1C`, the z-score was -0.327 in experiment [1]; 0.185 (inactive) in experiment [2]; -0.722 (inactive) in [3]; -0.455 (inactive) in experiment [5]; 0.549 (inactive) in [6]; -0.489 (inactive) in [7]. Besides, the values for the z-score in experiment [8] and in [9] were -1.98 (inactive) and -0.228, respectively. The results for the composite z-score in experiment [4] and in experiment [10] were -0.241 (inactive) and -0.153, respectively.

Turning to `O=C1[C@H]2[C@H]3[C@H](O)[C@H](O)CC(=NOCc4ccccc4)[C@H]3CC[C@H]2C(=O)N1C[C@@H]1CCCO1`, the z-score in [1] is 0.648; in experiment [2] it was 0.243 (inactive); in experiment [3] it was 0.18 (inactive); in experiment [5] it was 0.696 (inactive); in [6], -0.485 (inactive); in experiment [7], -0.359 (inactive). For the same compound, the z-score was -0.103 (inactive) in experiment [8] and -0.323 in experiment [9]. For the same compound, the composite z-score in experiment [4] was -0.279 (inactive); in experiment [10], -0.0773.

On to `CC(CCC(=O)OC[C@H]1O[C@H](C#Cc2ccccc2)C=C[C@@H]1Oc1ccc(C)cc1)=NOC[C@@H](O)COCc1ccco1`, for which the z-score is -0.501 in [1]; 0.384 (inactive) in [2]; -1.39 (inactive) in experiment [3]; 0.277 (inactive) in experiment [5]; -0.0703 (inactive) in [6]; 0.564 (inactive) in experiment [7]. Besides, the z-score in experiment [8] is 0.895 (inactive); in experiment [9] it was 0.131. The results for the composite z-score in [4] and in [10] were -1.24 (inactive) and -0.0454, respectively.

As to `C/C=C\[C@@H](NCc1ccccc1Br)[C@@H](O)Cc1ccccc1`, the z-score in [1] was -0.391; in experiment [2], -9.3 (active); in [3], -0.393 (inactive); in experiment [5] it was -1.61 (inactive); in [6], -0.572 (inactive); in experiment [7], -0.179 (inactive). Moreover, the z-score in experiment [8] was -1.18 (inactive); in experiment [9], -0.645. For the same compound, the composite z-score in experiment [4] was -2.11 (inactive); in experiment [10], 0.0785.

As to `CO[C@@H]1COC(=O)CCC[C@@H](C)[C@H](OC)COC(=O)CCC[C@H]1C`, the z-score in experiment [1] is 0.733; in experiment [2], 1.47 (inactive); in experiment [3], 0.367 (inactive); in [5] it was -0.667 (inactive); in [6], 1.6 (inactive); in experiment [7], 0.265 (inactive). Besides, the z-score in experiment [8] was -0.65 (inactive); in experiment [9], 0.276. Further, the values for the composite z-score in experiment [4] and in experiment [10] were -0.0732 (inactive) and -0.256, respectively.

As to `CCCC=C(CCC)[C@@H](NC(=O)c1ccc(-c2ccccc2)cc1)c1ccc(C(=O)OC)cc1`, the z-score in experiment [1] was 0.664; in experiment [2], 1.44 (inactive); in experiment [3], -0.438 (inactive); in [5], -0.126 (inactive); in experiment [6], 1.23 (inactive); in experiment [7], 0.0519 (inactive). Further, the z-score in experiment [8] is -0.21 (inactive); in [9] it was -0.361. In addition, the composite z-score is 0.407 (inactive) in experiment [4] and 0.0512 in [10].

(Values after PubChem BioAssay.)
